“And” between values parts separate entries of the source, which are not always exact repeats. Equal values may be shown once. Records with an inconclusive call do not appear. Some structures have more than one record in an assay (separate samples or runs), and their calls can disagree. The source made the active and inactive calls. Unless noted, calls follow the shape of the dose curve; as a rule, active = well fitted curve in the direction sought with a large enough effect in the repeat runs; inconclusive = weak or mixed curves; inactive = no such curve, though single readings can be large; an effect the other way counts as inactive or inconclusive.

Experiment [1] in a line: qHTS assay to test for compound auto fluorescence at 535 nm (green) in HEK293 cells (AID 720680).
Experiment [2] in a line: qHTS assay to test for compound auto fluorescence at 460 nm (blue) in HEK293 cell free culture (AID 720681). The method in brief: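 Test compounds were pinned into cell-free culture medium (DMEM with 10% FBS) and fluorescence was read directly at Ex/Em 405/460 nm. Signals were expressed as fluorescence equivalents of triamterene, with DMSO vehicle as control.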
(In general: qHTS replaces the single test concentration by a dilution series.)

Experiment [3] can be described thus: qHTS assay to test for compound auto fluorescence at 535 nm (green) in HEK293 cell free culture (AID 720682). The gist of the method: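 Green-label autofluorescence (485 nm excitation, 535 nm emission) measured on compound added to cell-free culture medium (DMEM, 10% FBS). Output is expressed relative to fluorescein.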
The nature of experiment [4]: qHTS assay to test for compound auto fluorescence at 590 nm (red) in HEK293 cell free culture (AID 720683). The method in brief: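 Tox21 10K library compounds were pinned into cell-free DMEM with 10% FBS and fluorescence was read at excitation 540 nm. Activity is expressed as Rose Bengal sodium equivalency.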
The nature of experiment [5]: qHTS assay to test for compound auto fluorescence at 590 nm (red) in HepG2 cell free culture (AID 720684). The gist of the method: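 Red fluorescence (540 nm excitation, 590 nm emission) was measured after compound transfer into cell-free MEM supplemented with 10% FBS. Values are equivalencies against Rose Bengal sodium.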
Experiment [6] is described as follows: qHTS assay to test for compound auto fluorescence at 460 nm (blue) in HepG2 cell free culture (AID 720685). The method in brief:
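Compound (23 nL) or DMSO pinned into cell-free MEM with 10% FBS; blue fluorescence read at 405/460 nm excitation/emission, expressed as auto-fluorescence equivalency to triamterene.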

The nature of experiment [7]: qHTS assay to test for compound auto fluorescence at 535 nm (green) in HepG2 cell free culture (AID 720686).
The target in experiment [8] is Glucocorticoid receptor (Homo sapiens) (UniProt P04150). Kind of experiment: qHTS assay to identify small molecule agonists of the glucocorticoid receptor (GR) signaling pathway (AID 720691; active = well fitted activation curve with a large enough effect in the signal ratio in the repeat runs, not every such curve was filed as active; the % refers to the signal ratio; also: potency is read from the fitted curve at half-maximal effect). The method in brief:
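GR-bla HeLa cells (beta-lactamase reporter under glucocorticoid response element) were plated 4 h at 37 C/5% CO2, given compounds in DMSO, and incubated 18 h at 37 C. LiveBLAzer B/G FRET substrate was added for 2 h at room temperature, then fluorescence intensity read.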

Experiment [9] shares this target. Kind of experiment: qHTS assay to identify small molecule antagonists of the glucocorticoid receptor (GR) signaling pathway (AID 720692; active = well fitted inhibition curve with a large enough effect in the signal ratio in the repeat runs, not every such curve was filed as active; the % refers to the signal ratio). The method in brief:
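GR-bla HeLa cells (beta-lactamase reporter under glucocorticoid response element) were pre-plated 4 h at 37 C, treated with compounds plus 5 nM dexamethasone (final) for 18 h, then read by LiveBLAzer B/G FRET fluorescence after 2 h.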

The nature of experiment [10]: qHTS assay to identify small molecule antagonists of the glucocorticoid receptor (GR) signaling pathway - cell viability counter screen (AID 720693). Also: nearly all actives have a fitted effect of over 55% in size.
Experiment [11] is described as follows: qHTS assay for identifying genotoxic compounds that show differential cytotoxicity against isogenic chicken DT40 cell lines with known DNA damage response pathways - wild type cell line (AID 743012). Also: nearly all actives have a fitted effect of over 60% in size. Also: potency is read from the fitted curve at half-maximal effect. The gist of the method:
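Parental DNA repair-proficient DT40 cells, 300 per well, were pre-incubated ~0.5 h at 37 C/5% CO2, pin-dosed with compounds in DMSO, then incubated 40 h. Viability was read as CellTiter-Glo luminescence after 30 min at room temperature.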

Experiment [12] in a line: qHTS assay for identifying genotoxic compounds that show differential cytotoxicity against isogenic chicken DT40 cell lines with known DNA damage response pathways - Rev3 mutant cell line (AID 743014). Also: nearly all actives have a fitted effect of over 55% in size. Also: potency is read from the fitted curve at half-maximal effect.
Experiment [13] is described as follows: qHTS assay for identifying genotoxic compounds that show differential cytotoxicity against isogenic chicken DT40 cell lines with known DNA damage response pathways - Rad54/Ku70 mutant cell line (AID 743015). Also: nearly all actives have a fitted effect of over 60% in size. Also: potency is read from the fitted curve at half-maximal effect.
The nature of experiment [14]: qHTS assay to identify small molecule antagonists of the androgen receptor (AR) signaling pathway - cell viability counter screen (AID 743033; also: nearly all actives have a fitted effect of over 45% in size).
The target in experiment [15] is Androgen receptor (Homo sapiens) (UniProt P10275). The experiment can be described thus: qHTS assay to identify small molecule antagonists of the androgen receptor (AR) signaling pathway (AID 743035; active = well fitted inhibition curve with a large enough effect in the signal ratio in the repeat runs, not every such curve was filed as active; the % refers to the signal ratio). The gist of the method: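 HEK293 cells stably carrying a UAS-driven beta-lactamase reporter (AR-UAS-bla GripTite) were plated for 4 h at 37C, then given compound and the agonist R1881 and incubated 16 h. Reporter activity was read by LiveBLAzer B/G FRET fluorescence after 2 h at room temperature.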

Experiment [16] shares this target. The experiment can be described thus: qHTS assay to identify small molecule agonists of the androgen receptor (AR) signaling pathway (AID 743036; active = well fitted activation curve with a large enough effect in the signal ratio in the repeat runs, with a control signal flat, not every such curve was filed as active; the % refers to the signal ratio). The gist of the method: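 AR-UAS-bla HEK293 cells, plated 4 h before dosing, were treated with compound for 16 h at 37C. beta-Lactamase reporter read after 2 h with LiveBLAzer B/G FRET substrate at room temperature.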

The target is the same in experiment [17]. The experiment can be described thus: qHTS assay to identify small molecule agonists of the androgen receptor (AR) signaling pathway using the MDA cell line (AID 743040; also: nearly all actives have a fitted effect of over 20% in size). The method in brief: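 MDA-kb2 breast carcinoma cells stably carrying an MMTV-driven luciferase reporter (AR- and GR-responsive) were seeded and held 5 h at 37C, 0% CO2, then exposed to compounds in DMSO for 16 h. Luminescence was read 30 min after ONE-Glo addition.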

A short description of experiment [18]: qHTS assay to identify small molecule antagonists of the androgen receptor (AR) signaling pathway using the MDA cell line - cell viability counter screen (AID 743041; also: nearly all actives have a fitted effect of over 45% in size). The gist of the method:
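MDA-kb2 AR-luc human breast carcinoma cells (MMTV-luciferase, AR/GR responsive) were treated with compounds plus R1881 agonist for 16 h at 37 °C. Viability was read as CellTiter-Fluor fluorescence in the same wells as the reporter assay.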

Experiment [19] addresses Androgen receptor (Homo sapiens) (UniProt P10275). Kind of experiment: qHTS assay to identify small molecule antagonists of the androgen receptor (AR) signaling pathway using the MDA cell line (AID 743042; also: nearly all actives have a fitted effect of over 55% in size). The gist of the method:
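MDA-kb2 cells (human breast carcinoma, stably carrying an MMTV-luciferase reporter responsive to AR and GR) were plated at 3,000 cells/well and preincubated 5 hr at 37C, then given compound plus R1881 agonist for 16 h. ONE-Glo luminescence was read.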

The nature of experiment [20]: qHTS assay to test for compound auto fluorescence at 460 nm (blue) in HepG2 cells (AID 720687). The gist of the method: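 Cells (2,000/well in MEM with 10% FBS) attached overnight at 37 C, then were exposed to compound or DMSO for 1 hr at 37 C, 5% CO2. Fluorescence read at Ex/Em 405/460 nm, expressed as triamterene-equivalent signal.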

Chain of Androgen receptor (Homo sapiens) (P10275 whole entry, looked up): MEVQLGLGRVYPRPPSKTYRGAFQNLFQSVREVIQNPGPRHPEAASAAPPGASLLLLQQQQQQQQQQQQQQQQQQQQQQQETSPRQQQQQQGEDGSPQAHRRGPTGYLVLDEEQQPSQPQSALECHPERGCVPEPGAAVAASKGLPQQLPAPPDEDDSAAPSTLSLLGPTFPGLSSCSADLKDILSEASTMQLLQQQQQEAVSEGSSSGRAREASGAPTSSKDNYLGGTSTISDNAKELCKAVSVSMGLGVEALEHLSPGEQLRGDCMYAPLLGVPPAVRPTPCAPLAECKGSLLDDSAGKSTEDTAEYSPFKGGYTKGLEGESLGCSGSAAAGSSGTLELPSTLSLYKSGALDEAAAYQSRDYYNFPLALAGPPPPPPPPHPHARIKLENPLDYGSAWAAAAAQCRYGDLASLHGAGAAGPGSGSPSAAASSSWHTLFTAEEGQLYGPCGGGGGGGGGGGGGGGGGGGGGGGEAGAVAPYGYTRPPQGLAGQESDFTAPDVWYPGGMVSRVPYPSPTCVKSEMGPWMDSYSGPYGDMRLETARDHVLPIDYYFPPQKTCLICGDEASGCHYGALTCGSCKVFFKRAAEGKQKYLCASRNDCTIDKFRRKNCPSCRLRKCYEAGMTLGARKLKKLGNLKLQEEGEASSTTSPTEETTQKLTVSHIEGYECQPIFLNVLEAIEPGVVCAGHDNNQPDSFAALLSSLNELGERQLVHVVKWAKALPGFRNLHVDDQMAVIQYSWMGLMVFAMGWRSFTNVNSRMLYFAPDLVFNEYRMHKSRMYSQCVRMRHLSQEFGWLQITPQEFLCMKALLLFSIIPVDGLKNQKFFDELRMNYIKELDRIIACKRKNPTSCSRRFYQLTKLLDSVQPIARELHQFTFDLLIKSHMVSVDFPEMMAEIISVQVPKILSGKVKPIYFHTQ
Chain of Glucocorticoid receptor (Homo sapiens) (P04150 whole entry, looked up): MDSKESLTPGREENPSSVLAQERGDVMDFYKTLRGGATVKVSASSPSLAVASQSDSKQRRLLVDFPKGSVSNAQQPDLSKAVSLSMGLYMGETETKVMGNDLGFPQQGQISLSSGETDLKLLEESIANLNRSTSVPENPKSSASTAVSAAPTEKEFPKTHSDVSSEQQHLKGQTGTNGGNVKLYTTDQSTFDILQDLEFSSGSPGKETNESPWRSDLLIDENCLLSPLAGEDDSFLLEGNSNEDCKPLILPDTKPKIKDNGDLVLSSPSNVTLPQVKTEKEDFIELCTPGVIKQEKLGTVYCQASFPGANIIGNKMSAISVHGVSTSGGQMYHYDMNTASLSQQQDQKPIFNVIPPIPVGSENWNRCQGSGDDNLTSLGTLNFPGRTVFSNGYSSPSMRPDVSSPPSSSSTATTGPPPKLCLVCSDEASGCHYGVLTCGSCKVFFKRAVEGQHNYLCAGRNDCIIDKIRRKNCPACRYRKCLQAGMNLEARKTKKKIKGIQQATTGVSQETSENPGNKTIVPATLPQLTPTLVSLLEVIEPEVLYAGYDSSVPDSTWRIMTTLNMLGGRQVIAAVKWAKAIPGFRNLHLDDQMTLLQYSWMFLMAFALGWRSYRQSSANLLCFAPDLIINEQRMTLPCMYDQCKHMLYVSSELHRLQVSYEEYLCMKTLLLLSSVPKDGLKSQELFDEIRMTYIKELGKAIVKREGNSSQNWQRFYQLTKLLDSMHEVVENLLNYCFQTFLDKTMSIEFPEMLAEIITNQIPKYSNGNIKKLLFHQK

Turning to `COc1ccc2nc(N)sc2c1`, the Potency entry in experiment [1], in experiment [2], in experiment [3], in experiment [4], in [5] and in [6] was “inactive” each time. Moreover, the Potency result in experiment [7], in [8], in experiment [9], in [10], in [11] and in [12] was “inactive” each time. The Potency entry in [13], in [14], in experiment [15], in experiment [17], in experiment [18] and in [19] was “inactive” throughout. In experiment [16], the molecule was classed as inactive.

For `O=C(O)c1cc(=O)[nH]c(=O)[nH]1`, the Potency entry in [1], in experiment [2], in experiment [3], in experiment [4], in experiment [5] and in experiment [6] was “inactive” in each case. Also, the Potency result in experiment [7], in [8], in [9], in experiment [10], in experiment [11] and in experiment [12] was “inactive” throughout. In addition, the Potency entry in experiment [13], in [14] and in experiment [18] was “inactive” in each case.

Consider `O=C(CCCN1CCC(O)(c2ccc(Cl)cc2)CC1)c1ccc(F)cc1`, for which the Potency result in experiment [1], in [2], in experiment [3], in experiment [4], in experiment [5] and in experiment [6] was “inactive” in each case. Further, the Potency entry in experiment [7], in [20], in experiment [8], in experiment [10], in experiment [14] and in [18] was “inactive” in each case. The Potency in [11] was 5.96 µM (active) and 7.7 µM (active); in experiment [12], 3.35 µM (active) and 1.72 µM (active).

As for `CC(=O)Nc1ccc2c(c1)Cc1cc(NC(C)=O)ccc1-2`, the Potency entry in experiment [1], in experiment [2], in [3], in experiment [4], in experiment [5] and in experiment [6] was “inactive” each time. In addition, the Potency entry in experiment [7], in [20], in experiment [8], in experiment [9], in experiment [10] and in experiment [11] was “inactive” throughout. For the same molecule, the Potency entry in experiment [12], in experiment [14] and in [18] was “inactive” throughout.

Consider `CC1=CC(C)(C)Nc2ccccc21`, for which the Potency entry in [1], in experiment [2], in experiment [3], in [4], in [5] and in experiment [6] was “inactive” throughout. Further, the Potency result in [7], in experiment [20], in experiment [10], in [12], in experiment [13] and in [14] was “inactive” throughout. For the same molecule, the Potency result in experiment [18] is “inactive”. The Potency entry in [11] was “inactive and 66.8 µM (active)”.

Consider `Cc1ccc(C(C)(C)C)c(O)c1`, for which the Potency entry in experiment [1], in experiment [2], in experiment [3], in experiment [4], in experiment [5] and in experiment [6] was “inactive” each time. The Potency entry in [7], in experiment [20], in [10] and in experiment [18] was “inactive” throughout. The Potency in [11] was 54.5 µM (active); in experiment [12], “inactive and 48.6 µM (active)”; in [13], “inactive and 43.3 µM (active)”.

On to `NCCOCCO`, for which the Potency result in [1], in [2], in experiment [3], in experiment [4], in [5] and in [6] was “inactive” throughout. Moreover, the Potency entry in experiment [7], in experiment [20], in experiment [8], in experiment [9], in [10] and in experiment [11] was “inactive” each time. Besides, the Potency entry in [12], in [14] and in experiment [18] was “inactive” in each case.

As for `CC1(C)O[C@@H]2C[C@H]3[C@@H]4C[C@H](F)C5=CC(=O)C=C[C@]5(C)[C@@]4(F)[C@@H](O)C[C@]3(C)[C@]2(C(=O)CO)O1`, the Potency entry in [1], in experiment [2], in experiment [3], in [4], in experiment [5] and in [6] was “inactive” each time. Besides, the Potency result in [7], in experiment [20], in experiment [10], in experiment [11], in experiment [12] and in experiment [13] was “inactive” throughout. Also, the Potency result in experiment [14] and in [18] was “inactive” in each case. Besides, the Potency in experiment [8] was 3.8 nM (active) and 1.2 nM (active).

(Values after PubChem BioAssay (Tox21).)
